From ChEMBL document CHEMBL3988442, “University of Dundee, Small-Polar-MMV Screening Library” (2021) come the findings set out here.

Molecules are shown by their SMILES. Among all 48,000 compounds or so, about 13,000 (27%) showed an effect of 50% or more. The list shows a part of the results.

This assay has as its system Wolbachia pipientis. As to the kind of experiment: Anti-Wolbachia Cell-Based Screen. The assay is classed as functional. Further details: scale not given: in the data most compounds retested in dose-response had high values. Particulars: 5 µM.
`Cc1ccc2cc(CNCCCN3CCOCC3)c(=O)[nH]c2c1`: the “Percent Effect” value was -6.489%.

`Oc1cccc(CN2C[C@H]3CC[C@@H]2CN(Cc2ccc(F)cc2)C3)c1`: the “Percent Effect” value turned out to be 7.382%.

Regarding `CN(C)c1ncnc2c1CCN(c1ccccc1)CC2`, the “Percent Effect” value was 9.479%.

In the case of `O=C(Cc1ccncc1)N1CCC2(CC1)CC(c1ccccc1)CO2.O=C(O)C(F)(F)F` (centres undefined), the “Percent Effect” value is 104.1%.

As to `O=C(c1ccc(O)nc1)N1CCN(C(=O)c2ccc(F)c(F)c2)CC1`, the “Percent Effect” value amounted to -0.8885%.

Turning to `COCCOc1cccc(CNCC2CN(C)CCO2)c1` (centres undefined), the “Percent Effect” value amounted to 121.8%.

As for `COc1cc(C)ccc1OCC(=O)NS(=O)(=O)c1cc(F)ccc1F`, the “Percent Effect” value is given as 4.965%.

Consider `Cl.Fc1ccccc1CNc1ccnc(C2CCNCC2)c1`, for which the “Percent Effect” value was 96.16%.

`Cc1nc(N2CCC3(CCCN(C(C)C)C3=O)C2)c2sccc2n1` (centres undefined): the “Percent Effect” value was -8.987%.

In the case of `c1ccn2c(SCC3CN=C(N4CCOCC4)S3)ncc2c1` (centres undefined), the “Percent Effect” value is on record as 6.715%.

With `Cc1noc(C)c1CN1CC2(CCN(C(=O)c3cccn3C)C2)CC1=O` (centres undefined), the “Percent Effect” value is on record as -4.057%.

With `O=C(O)C(F)(F)F.O=C1CCC2(CCCN(C(=O)Cc3cccnc3)C2)N1` (centres undefined), the “Percent Effect” value is reported as -30.04%.

For `Cl.c1cnc2c(c1)cc([C@@H]1CCCO1)n2CCN1CCOCC1`, the “Percent Effect” value is 92.89%.

For `CC(C1CC1)N(C)C(=O)CCn1cccn1` (centres undefined), the “Percent Effect” value is on record as -12.77%.

On to `CN1C(=O)CC(C(=O)O)C12CCN(Cc1ccc(F)cc1Cl)CC2` (centres undefined), for which the “Percent Effect” value turned out to be 0.7528%.

In the case of `CN1CCC2(CCC1=O)CCN(C(=O)Cc1ccc(O)c(F)c1)CC2`, the “Percent Effect” value is 0.2124%.

As to `CN(C)c1cc(CNc2cncc(-n3cccn3)n2)ccn1`, the “Percent Effect” value worked out at 94.25%.

`CC(C)N1CCn2c(COCC3CCOCC3)cnc2C1C.O=C(O)C(F)(F)F` (centres undefined): the “Percent Effect” value is on record as 6.159%.

With `CN(Cc1cn2c(n1)CN(Cc1nccs1)CC2)Cc1ccco1.O=C(O)C(F)(F)F.O=C(O)C(F)(F)F`, the “Percent Effect” value came out at -16.64%.

`Cc1ccc(S(=O)(=O)Nc2c(C)nc(N3CCCC3)nc2C)cc1`: the “Percent Effect” value came to 15.76%.

In the case of `COc1ccc(CNCC2CCN(CCO)CC2)cc1F`, the “Percent Effect” value is -13.55%.

In the case of `CC(C(=O)NCc1ccnc(OC2CCCC2)c1)n1cncn1` (centres undefined), the “Percent Effect” value is given as 10.69%.

Turning to `COCCN1CCC(CNC(=O)CCc2cc(F)ccc2F)C1` (centres undefined), the “Percent Effect” value is reported as -0.9804%.

`NC(=O)Nc1cc(Br)cnc1OCC(F)(F)F`: the “Percent Effect” value was 3.483%.

As for `Cc1nccn1-c1cncc(C2CCCN2Cc2ccccc2)n1` (centres undefined), the “Percent Effect” value is recorded as 97.46%.

For `Cc1cccc(CN2CCS(=O)(=O)[C@@H]3CCN(S(C)(=O)=O)CC[C@@H]32)n1.O=C(O)C(F)(F)F`, the “Percent Effect” value was found to be -6.526%.

As for `CC(C)Cc1cc(CNc2nc(-c3cccnc3)nc3c2CNC3)no1`, the “Percent Effect” value is 13.84%.

With `Cc1ccc(C2CSCCN2CC(=O)N2CCOCC2)cc1` (centres undefined), the “Percent Effect” value is recorded as 2.726%.

For `CCN(C)C(=O)c1ncn2c(C3CCN(S(C)(=O)=O)CC3)ccnc12`, the “Percent Effect” value came out at -14.84%.

Turning to `CC(=O)Nc1ccc(/C=C/c2ncc(C(=O)O)s2)cc1`, the “Percent Effect” value was 35.4%.

On to `O=S(=O)(C1CC1)N1CCO[C@H]2[C@H](OCC3CC3)CC[C@@H]21`, for which the “Percent Effect” value worked out at 103.2%.

For `CN(C)C[C@H]1OC[C@@H]2CN(C(=O)NCc3cccnc3)CC[C@@H]21.O=C(O)C(F)(F)F.O=C(O)C(F)(F)F`, the “Percent Effect” value is reported as -2.462%.

Turning to `Fc1cnc(N2CCCn3c(nnc3Cn3cccc3)C2)nc1.O=C(O)C(F)(F)F`, the “Percent Effect” value is recorded as 0.8563%.

`O=C(O)C(F)(F)F.O=C1CC[C@H]2[C@H](CCN2S(=O)(=O)C2CC2)N1CCN1CCCC1`: the “Percent Effect” value is 79.45%.

Take `CO[C@@H]1CO[C@@]2(CCCN(C(=O)C3CC=CC3)C2)C1`: the “Percent Effect” value came out at 95.67%.

Turning to `CS(=O)(=O)N1CCO[C@@H]2CN(C(=O)C3CCOC3)CC[C@@H]2C1` (some centres undefined), the “Percent Effect” value was 99.33%.

Regarding `Cc1ccsc1C(=O)NC1CCN(c2cnn(C)c2)C1=O` (centres undefined), the “Percent Effect” value is on record as -14.12%.

On to `O=C1CC2(CCN(S(=O)(=O)C3CC3)C2)CN1c1cncnc1` (centres undefined), for which the “Percent Effect” value was 7.231%.

Turning to `CN(C)Cc1nn(C)c2c1CCN(S(=O)(=O)c1cccs1)C2`, the “Percent Effect” value is listed as 12.48%.

Turning to `N#Cc1cccnc1NC1CCN(c2ccccc2OC(F)F)C1=O` (centres undefined), the “Percent Effect” value is listed as -11.66%.

`CC(=O)N1CC[C@H]2CC(=O)N(C3CCCCC3)CC[C@H]2C1`: the “Percent Effect” value was -3.423%.

On to `CN(Cc1cc2n(n1)CCNC2)Cc1noc(C2CCC2)n1`, for which the “Percent Effect” value is on record as -1.079%.

With `CCCNC(=O)CNC(=O)CCc1ccccc1Br`, the “Percent Effect” value is listed as 0.9662%.

As for `CNC(=O)[C@@H]1CCO[C@@H]2CCN(C3CCOCC3)C[C@@H]21.O=C(O)C(F)(F)F`, the “Percent Effect” value was -5.14%.

For the compound `CN(Cc1nc(Cc2ccccc2F)no1)CC1Cc2ccccc2O1` (centres undefined), the “Percent Effect” value is 1.647%.

With `O=C(N[C@H]1CN(C2CCOCC2)C[C@@H]1C1CC1)c1cc(O)no1`, the “Percent Effect” value was 17.55%.

Consider `O=C(NC1CC1)[C@H]1CC[C@@H]2[C@@H](CCN2Cc2ccsc2)O1`, for which the “Percent Effect” value is recorded as -0.273%.

With `O=S1(=O)COCCN1Cc1cccc(Cl)c1`, the “Percent Effect” value is -18.09%.

As to `CCCc1ncc(C(=O)N2CCOC(c3nc(C)n[nH]3)C2)s1` (centres undefined), the “Percent Effect” value is on record as 1.166%.

For `CCOC(=O)N1CCN(c2nc(NCCCO)c3ccccc3n2)CC1.Cl`, the “Percent Effect” value was 3.007%.

As to `Cc1nc2sccn2c1C(=O)N1CCc2[nH]cnc2C1`, the “Percent Effect” value is -1.15%.

`Cc1ccccc1C(CC(=O)N1CCc2sccc2C1)NC(N)=O` (centres undefined): the “Percent Effect” value is reported as 98.58%.

With `Fc1ccc(CNCCn2cccn2)cc1F`, the “Percent Effect” value is given as -6.914%.

For `COC(=O)N1CCC(NC(=O)Cn2cc(C)c3ccccc32)CC1`, the “Percent Effect” value is recorded as -17.34%.

With `Cc1nc2n(n1)CC(NCc1cc(Cl)c3c(c1)OCCCO3)CC2` (centres undefined), the “Percent Effect” value is on record as 2.469%.

In the case of `Cc1occc1C(=O)N1CCc2c(CNS(C)(=O)=O)cncc2C1.Cl`, the “Percent Effect” value worked out at 99.94%.

`CN(C)CCn1c2c(ccc1=O)CC(NC(=O)NC1CCCC1)CC2.O=C(O)C(F)(F)F` (centres undefined): the “Percent Effect” value was 92.43%.

For the compound `COc1cc(N2CCC3(CC(=O)N(Cc4csc(C)n4)C3)C2)ncn1` (centres undefined), the “Percent Effect” value is listed as 116.5%.

For `CC1=N[C@@]2(CC[C@@H]3CN(C(=O)NCC(C)C)C[C@@H]32)C(=O)N1C`, the “Percent Effect” value was 7.686%.

On to `O=C(NCCC1Cc2ccccc2C1)N1CCCC(O)C1` (centres undefined), for which the “Percent Effect” value worked out at -12.54%.

For the compound `CCOc1ccc(Cl)c(C(=O)NC(C(N)=O)c2ccccc2)n1` (centres undefined), the “Percent Effect” value was -8.916%.

On to `Cc1ccc(NC(=O)N(C)Cc2cnn(C)c2)cc1OCC(F)F`, for which the “Percent Effect” value worked out at -4.297%.

As to `CS(=O)(=O)N1CC[C@H]2OCC[C@@]2(C(=O)NCC2CC2)C1`, the “Percent Effect” value was 83.9%.

On to `Cc1nn(C)c2nc(N3CCC(C(O)c4ccccn4)CC3)sc12` (centres undefined), for which the “Percent Effect” value amounted to -0.6588%.

Consider `CCn1nnc2c1C(COCC(=O)N(C)C)CN(Cc1ccco1)C2.O=C(O)C(F)(F)F` (centres undefined), for which the “Percent Effect” value is given as 115%.

As for `CC(C)(O)CN1CCN(C(=O)c2cccnc2O)CC1`, the “Percent Effect” value is on record as -5.606%.

Turning to `Cc1occc1C(=O)N1CCCC2(CCN(c3ccsc3)C2=O)C1` (centres undefined), the “Percent Effect” value is reported as -9.998%.

As to `COCCNC(=O)CCNC(=O)c1ccc(N2CCC(C)=N2)cc1`, the “Percent Effect” value was -2.111%.

In the case of `CC(CNc1cncc(-n2cccn2)n1)N(C)c1ccccc1` (centres undefined), the “Percent Effect” value is listed as 0.6159%.

With `Cc1nn(C)c(C)c1CN(C(=O)c1cnc(O)cn1)C(C)C`, the “Percent Effect” value was -5.966%.

Take `CNC(=O)C(C)CN(C)C(=O)Nc1cc(-n2cccc2)ccc1F` (centres undefined): the “Percent Effect” value turned out to be 4.281%.

With `COCC1(CNC(=O)[C@@]23CNC[C@@H]2CN(C2CCCC2)C3)CC1`, the “Percent Effect” value is reported as -67.22%.

Take `Cn1cc(C(=O)OCC(N)=O)c(-c2ccc(F)cc2F)n1`: the “Percent Effect” value turned out to be -2.814%.

As for `CNC(=O)[C@H]1C[C@@H]2CN(C(=O)c3ccco3)C[C@@H]2N1S(C)(=O)=O`, the “Percent Effect” value was 10.85%.

Turning to `CCOCCOC(C)C(=O)Nc1nccn1Cc1ccccc1` (centres undefined), the “Percent Effect” value is on record as -11.15%.

On to `CCc1c(C)nc(C)nc1N1C[C@@H](CN(C)CCN(C)C)[C@@H](CO)C1`, for which the “Percent Effect” value is on record as 17.56%.

As for `O=C(c1cn(-c2ccc(C(F)(F)F)cn2)nn1)N1CCCCCC1`, the “Percent Effect” value turned out to be -5.295%.

For the compound `Cc1cc(-c2cc(N)c(=O)n(CC(=O)N3CCCC(C)C3)n2)c(C)o1` (centres undefined), the “Percent Effect” value amounted to 135.5%.

As to `CC(C)Oc1cccc(CNC(Cc2ccsc2)c2nccs2)c1.Cl` (centres undefined), the “Percent Effect” value amounted to 94.44%.

`CN(Cc1ccon1)CC1CCOc2ccccc2C1` (centres undefined): the “Percent Effect” value is -13.25%.

On to `CC(O)CN1CCN(C(=O)c2cnn(-c3ccc(Cl)cc3)c2)CC1` (centres undefined), for which the “Percent Effect” value is -6.081%.

Take `CN(C)S(=O)(=O)N1CC[C@]2(C[C@@H](OCC3CC3)CO2)C1`: the “Percent Effect” value turned out to be 9.447%.

As to `COCC1CN(C(=O)c2cnc(C)cn2)Cc2ncnn2C1` (centres undefined), the “Percent Effect” value was -2.14%.

Consider `CNC(=O)c1n[nH]c2c1C(c1cccc3c1OC(C)(C)C3)CC(=O)N2` (centres undefined), for which the “Percent Effect” value came to 27.3%.

In the case of `COCCN(C)CC(=O)N1C[C@H]2CC[C@@H]1CN(C(=O)c1ccncc1)C2`, the “Percent Effect” value is listed as 3.629%.

For `Cc1cc(-c2nn3c(C)nnc3s2)n[nH]1`, the “Percent Effect” value is on record as 0.3213%.

For `COc1ccc(C2(c3nc(-c4cccnc4)no3)CCOCC2)cc1`, the “Percent Effect” value is on record as -4.756%.

Turning to `Cc1noc(CS(=O)(=O)C/C=C/c2ccccc2)n1`, the “Percent Effect” value was -7.047%.

Take `Cc1cc(C)n(C2CN(CC(=O)NCC(C)(C)N3CCOCC3)C2)n1`: the “Percent Effect” value is given as 4.363%.

For `Cc1nnsc1C(=O)N1CC[C@H](c2ccccc2)[C@@H]2[C@H]1CCCCN2C`, the “Percent Effect” value is 109%.

With `CC(NCc1nnc2n1CCCC2)C(=O)N1CCc2sccc2C1` (centres undefined), the “Percent Effect” value was 124.2%.

On to `O=C(C1CCN(Cc2nc(-c3ccco3)no2)CC1)N1CCCC1`, for which the “Percent Effect” value stood at 109.9%.

Turning to `Nc1nc(N)c2c(n1)OC1(CCN(C(=O)CC3CCCNC3)CC1)C2` (centres undefined), the “Percent Effect” value is given as 130%.

With `COC(=O)[C@H]1CN(S(C)(=O)=O)CCN1S(C)(=O)=O`, the “Percent Effect” value is given as -6.679%.
